Bioassay records (PubChem BioAssay)
MCF10A rereplic: inducers of DNA re-replication in MCF 10A breast cells | Potency, µM (top dose mostly 46.1 µM), for inactives: top-dose activity, positive = re-replication, most hits filed as activators | AID 624296 | 2.9% of 350,000 active | MCF 10A DNA re-replication, Hoechst nuclear intensity, 48 h; further: % of control where 0% means no effect; nearly all actives have a fitted effect of over 50% in size
ELG1 repair inh: ELG1-dependent DNA repair inhibition; 2.3% of 330,000 active; AID 504467; HEK293T ELG1-luciferase reporter, luminescence, 16 h; DNA damage induced by 5-fluorouridine; Potency, µM (titrated, usually from 46.1 µM), for the others: at the top dose activity change, negative = inhibition, most hits filed as inhibitors; further: on the % scale 0 is the no-effect control and ±100 the full control effect; nearly all actives have a fitted effect of over 55% in size
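Step one: seed 2,000 cells per well. Step two: pin-transfer compound or DMSO alongside 5-fluorouridine. Step three: incubate 16 hr, 37 °C, 5% CO2. Step four: add ONE-Glo, wait 30 min, read luminescence.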
SW480 rereplic: inducers of DNA re-replication in SW480 colon cancer cells; SW480 DNA re-replication, Hoechst DNA content imaging, 48 h; Potency, µM (top dose mostly 46.1 µM), without a hit: at the top dose re-replication activation, most hits filed as activators; 1.8% of 340,000 active; further: % of control where 0% means no effect; nearly all actives have a fitted effect of over 55% in size
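250 cells/well; 23 nL cpd via pin tool; 48 hr, 37 C, 5% CO2; Hoechst 40 min; imager read of total nuclear intensity, ex 405/em 500-530 nm.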
KB-V1 cytotox: KB-V1 MDR subline cytotoxicity; 3.4% of 400,000 active; AID 1347076; KB-V1 MDR cells viability, CellTiter-Glo, 72 h; Potency, µM (doses to about 46.1 µM), most hits filed as cytotoxic; further: on the % scale 0 is the no-effect control and ±100 the full control effect; nearly all actives have a fitted effect of over 60% in size
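KB-V1 cells (P-gp-expressing MDR subline of KB-3-1) in phenol-red-free DMEM with 10% FBS were exposed to library compounds over a concentration series for 72 h at 37 degrees C. Viability read by CellTiter-Glo luminescence; concentration-effect curves fitted after normalization.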
KB-3-1 cytotox: kills parental KB-3-1 adenocarcinoma cells. KB-3-1 viability, CellTiter-Glo ATP luminescence, 72 h. 1.4% of 400,000 active. AID 1347075. Potency, µM (titrated, usually from 46.1 µM), actives largely listed as cytotoxic; further: on the % scale 0 is the no-effect control and ±100 the full control effect; nearly all actives have a fitted effect of over 60% in size
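Screening of KB-3-1 cells (DMEM, 10% FBS, phenol-red free) ran from lowest to highest compound concentration; after 72 h at 37 °C viability was read luminescently and curves fitted.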
* marks the source's active call; other numbers are inactive results; i = inactive; u = inconclusive; x = not tested or not shown; [ ] = remark or other dose. An excerpt weighted towards active compounds, which were near 8.1% of everything screened. The call rests on the fitted dose curve; in most records, active means well fitted curve in the direction sought with a large enough effect; inconclusive means small, poorly fitted or top-dose-only effect, or another doubt; inactive means no such curve, though single readings can be large; an effect the other way counts as inactive or inconclusive. Potency means the concentration at half of the fitted maximal effect.

SMILES	MCF10A rereplic	ELG1 repair inh	SW480 rereplic	KB-V1 cytotox	KB-3-1 cytotox
COc1ccccc1-c1cc(C(F)(F)F)nc(S(=O)(=O)CCCC(=O)Nc2cc(OC)c(OC)c(OC)c2)n1	x	x	x	u	i
O=C1C=C(c2ccc(C(=O)O)cc2)C[C@@H](c2ccc(F)cc2)C1	-9%	u	-2%	i	i
Cc1ccc(/C=N/NC(=O)NC2CCCCC2)o1	-2%	u	-6%	i	i
CN(C)CC(C)(C)CNC(=S)Nc1ccc(S(=O)(=O)N2CCOCC2)cc1	7%	2%	26µM*	u	i
O=P1(O)CC2=C(CC=CC2)C1	x	x	x	i	i
O=S(=O)(c1cccc(F)c1)N1CCC(c2nc3ccccc3s2)CC1	x	x	x	i	i
CN(C)S(=O)(=O)c1cccc(-c2nnc(-c3ccccc3)o2)c1	17%	u	1%	23µM*	i
COc1cccc(C2c3[nH]c4ccccc4c3C[C@H]3C(=O)N(C4CCN(Cc5ccccc5)CC4)CC(=O)N23)c1 (some centres not stated)	17%	u	u	u	u
CCOC(=O)c1sc(NC(=O)c2cccnc2)c(C#N)c1C	-1%	18µM*	-2%[9.22 µM]	i	i
CC1CCN(C(=S)Nc2ccc(SC(F)F)cc2)CC1	-2%	u	-5%	i	i
CCN(CC)S(=O)(=O)c1ccc(C(=O)Nc2nnc(-c3ccco3)o2)cc1	1%	21µM*	u	u	u
N#CN=c1snc(-c2ccccc2Cl)n1-c1ccccc1Cl	x	x	x	i	i
CN(C(=O)COC(=O)/C=C/c1ccc2ccccc2n1)c1c(N)n(Cc2ccccc2)c(=O)[nH]c1=O	u	u	16%	i	i
O=C1CN2CCC1C/C2=C\c1ccnc2c(Cl)cccc12 (configuration not stated)	23%	10µM*	-2%	i	i
O=C(CCl)Nc1cccc2ncccc12	u	26µM*	u	u	u
COc1ccc(NC(=O)Cn2c(=O)n(CC3CCCO3)c(=O)c3ccccc32)cc1 (configuration not stated)	x	x	x	i	i
COc1cccc(N2CCN(C(=O)c3cnc4c(-c5ccccc5)c(C)nn4c3C)CC2)c1	x	x	x	i	i
Cc1cccc(C)c1-n1nnnc1C1c2ccccc2C(=O)N1CCCn1ccnc1 (configuration not stated)	x	x	x	i	i
CC(=O)N1c2ccc(S(=O)(=O)N3CCC(C(=O)NCc4ccc(Cl)cc4)CC3)cc2CC1C (configuration not stated)	23µM*	10µM*	u	i	u
Cc1occc1C(=O)N/N=C/c1ccc(-c2ccccc2)cc1	14%	u	18%	13µM*	21µM*
Cc1cccn2c(=O)c3cc(C(=O)NCc4ccccc4)c(=N)n(CCCN4CCOCC4)c3nc12	14%	x	5.2µM*	i	u
CC(O)CN(C)C (configuration not stated)	3%	x	0%	x	x
COc1cccc(Nc2c3c(nc4c(-c5ccccc5)c(C)nn24)CCC3)c1	21µM*	u	u	18µM*	u
Cc1ccc(NC(=O)C2CCN(c3nc4ccccc4[nH]3)CC2)cc1Cl	x	x	x	i	i
CCN/N=C(\Cc1nc2ccccc2[nH]1)c1ccccc1	21µM*	u	16%	i	i
SMILES	MCF10A rereplic	ELG1 repair inh	SW480 rereplic	KB-V1 cytotox	KB-3-1 cytotox
NC1=C(Cl)C(=O)c2ccccc2C1=O	u	x	16µM*	i	u
CCCc1nc2sc3c(=O)n(N)cnc3c2c2c1COC(C)(C)C2	x	1%	x	x	x
Cc1ccc(-c2nc(S(=O)(=O)c3ccc(C)cc3)c(N(C)C)o2)cc1	0%	-2%	0%	u	i
COc1cccc(C2CC(c3ccc(Br)cc3)=NN2C(=O)c2ccncc2)c1OC (configuration not stated)	u	u	-40%	u	18µM*
C[C@@H]1CC=C[C@H]2[C@H]1C(=O)N(Cc1ccccc1)[C@H]2c1ccc(-c2ccc(F)cc2)cc1F	-3%	0%	-22%[9.22 µM]	i	u
CCCCCCn1cnc2c(c1=O)c1nc3ccccc3nc1n2/N=C/c1ccco1	-9%	15µM*	-4%	u	i
COc1ccc2nc3n(c(=O)c2c1)-c1cc2ccccc2cc1C(=O)NC3Cc1ccccc1 (configuration not stated)	x	x	x	u	12µM*
O=C(NCCN1CCC(n2c(=O)[nH]c3ccccc32)CC1)c1ccc(C(F)(F)F)cc1C(F)(F)F	x	x	x	12µM*	u
O=c1cc(-c2ccccc2Cl)oc2c(NS(=O)(=O)c3cc(Cl)cc(Cl)c3O)ccc(O)c12	-32%	u	20%	18µM*	u
Cc1ccc(C(=O)NCCc2cc3ccc(C)c(C)c3[nH]c2=O)cc1[N+](=O)[O-]	2%	u	u	4.1µM*	i
N=c1c(C(=O)NCc2ccco2)cc2c(=O)n3ccccc3nc2n1CC1CCCO1 (configuration not stated)	u	x	u	i	i
CCOC(=O)c1ccc(NC(=O)c2cn(-c3ccccc3)nc2-c2ccc(Br)cc2)cc1	x	x	x	i	i
Cc1ccc(OCCCCNC2CCCC(C)C2C)c(C)c1 (configuration not stated)	u	u	u	21µM*	23µM*
CCOc1cc(C(=S)N2CCCCC2)ccc1OS(=O)(=O)c1ccc(Br)cc1	u	-2%	8%	4.1µM*	u
O=[N+]([O-])c1ccc(O)c(/C=N/Nc2ncnc3c2cnn3-c2ccccc2)c1	-16%	u	2.3µM*	i	u
COc1cccc(-c2n[nH]nc2C2=CC(=O)C[C@H](c3ccc(F)cc3)C2)c1	x	x	x	i	i
Cc1ccc2nc(SC(C)C(=O)NC3CCCc4ccccc43)[nH]c2c1 (configuration not stated)	u	u	x	21µM*	i
Cc1ccccc1NC(=O)C1Cc2ccccc2C(=O)O1 (configuration not stated)	2%	u	-1%	i	i
CC(C)OCCCn1c(SCc2ccccc2C#N)nc2c(sc3ccccc32)c1=O	x	x	x	i	i
Cc1nn(-c2ccccc2)c2sc(C(=O)NNC(=O)COc3ccccc3)cc12	0%	u	-1%	i	i
O=C(COc1ccccc1Cl)Nc1ccc(N2CCCC2)cc1	u	u	16µM*	i	i
O=S(=O)(c1ccc(NC(=S)NCCC(c2ccccc2)c2ccccc2)cc1)N1CCOCC1	5.2µM*	18µM*	u	u	u
Cc1ccc2oc(-c3cccc(N)c3)nc2c1	-42%	u	-8%	u	i
COc1ccccc1C=NNc1ccc([N+](=O)[O-])cn1	-1%	x	-2%	i	i
